# Measured values published in PubChem BioAssay (NCI).
# About 83,000 compounds went through this panel and 20% of them were active in at least one assay; those are over-represented in the sample as a whole.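 Cells were grown in 96-well plates and exposed to the test compound at a single concentration for 48 hours; results are reported as percent growth, with values below 10 considered active.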 Unmarked numbers belong to inactive results. Calls of active or inactive are those of the source.
# Tested on: HL-60(TB) leukemia
# Assay: NCI-60 one-dose screen, 48 h (100 = growth as untreated, 0 = no growth, -100 = all killed)
# Conditions: 10 µM unless noted
row,SMILES,growth
1,CN(C)CCCn1c2c(c3ccncc3c1=O)C(=O)c1ccccc1-2,-19.8% (active)
2,O=C(Nc1ccc(-n2cc(-c3ccncc3)c(-c3ccc(O)c(Cl)c3)n2)cc1)c1cc(C(F)(F)F)cc(C(F)(F)F)c1,84.4%
3,C[C@]12CC[C@@H]3c4cc(O)c(O)cc4CC[C@H]3[C@@H]1CC[C@@H]2O,4.62% (active)
4,CCCCOC(=O)c1cc(O)c(O)c(O)c1,24.7%
5,O=C(c1ccccc1)C(Br)C(Br)c1ccccc1 (stereo not given),39.5%
6,CC1(c2ccccc2)CO1 (stereo not given),105%
7,CCOC(=O)C(NC(=O)C(Cl)Cl)C(O)c1ccccc1 (stereo not given),113%
8,CC(C)c1cc(C(=O)O)c(O)c(C(C)C)c1.CC(C)c1cc(C(=O)O)c(O)c(C(C)C)c1.[Mn],94.2%
9,CCOC(=O)C1=C(c2ccccc2)N=C2SC=C(c3ccc(Cl)cc3)N2C1c1ccc(Cl)cc1 (stereo not given),52.6%
10,O=P(OCCCl)(OCCCl)C(O)c1ccccc1Cl (stereo not given),96.2%
11,COc1ccc(C2=NN(C=O)C(c3cccc(Nc4ccnc5cc(Cl)ccc45)c3)C2)cc1 (stereo not given),-13.1% (active)
12,N#CSCc1c(Cl)cccc1Cl,88.9%
13,O=C(O)c1ccc(NC(=O)c2cccc(Nc3ccnc(C(F)(F)F)c3)c2)cc1,94.1%
14,CC(=O)C(C(C)=O)c1nc2sc3cc(Cl)ccc3n2c(=N)c1C#N,112%
15,O=C1N=C(N2CCOCC2)S/C1=C\c1cn(-c2ccccc2)nc1-c1ccccc1,105%
16,CNC(=O)c1cccc(Cn2nc(C)c(NC(=O)c3ccc(COc4ccc(C(F)(F)F)cc4C)cc3)c2C)n1,36.7%
17,CC[C@]1(O)C[C@@H]2CN(CCc3c([nH]c4ccccc34)[C@@](C(=O)OC)(c3cc4c(cc3OC)N(C)[C@H]3[C@@](O)(C(=O)OC)[C@H](OC(=O)CCCBr)[C@]5(CC)C=CCN6CC[C@]43[C@@H]65)C2)C1,-21.2% (active)
18,CCOC(=O)c1ccc2c(c1)nc(-c1ccccc1)n2C1CCCCC1,63.1%
19,COc1ccc(-c2nnc(COc3ccc(NS(=O)(=O)c4ccc(OC)cc4)cc3F)o2)cc1,76.6%
20,COc1ccc(Cl)cc1NC(=O)c1cc2c(n1C)-c1nc(NC(=O)C(C)(C)C)sc1CC2,82.7%

row,SMILES,growth
1,Cc1cc(NS(=O)(=O)c2ccccc2)c(OS(=O)(=O)c2ccccc2)cc1C,105%
2,O=C(O)c1cccc2c1Cc1cc([N+](=O)[O-])ccc1-2,120%
3,COc1ccc(CSc2nc3cc(OC)c(OC)cc3c(=O)n2-c2ccc(OC)cc2OC)cc1,112%
4,O=C1C2CC3C(CC2C(=O)[N]1[Sn]([c]1ccccc1)([c]1ccccc1)[c]1ccccc1)C1(Cl)C(Cl)=C(Cl)C3(Cl)C1(Cl)Cl (stereo not given),-58% (active)
5,Nc1ncnc2c1ncn2C1OC(CO)C2OC21 (stereo not given),114%
6,Oc1ccc(Cl)cc1CNc1nc2ccccc2[nH]1,-56.6% (active)
7,COc1cc(-c2nn(-c3ccc(NC(=O)Nc4cc(C(F)(F)F)cc(C(F)(F)F)c4)cc3)cc2-c2ccncc2)ccc1Cl,4.78% (active)
8,O=C1c2ccccc2C(=O)c2c(NCCN=Cc3c(O)ccc4ccccc34)cccc21,66.3%
9,OC1Cc2ccccc2C1,100%
10,O=C(CSc1nc2c(n1Nc1ccccc1)-c1ccccc1SC2)Nc1nccs1,102%
11,COc1cc2nc(-c3ccc(Cl)cc3)cc(OCCCN3CCC(O)CC3)c2cc1OC,32.9%
12,Cc1cc(C)nc(SC2=C(Nc3cccc(Cl)c3C)C(=O)N(Cc3ccccc3)C2=O)n1,10.4% [30 µM]
13,COc1ccc(C#Cc2ccc(=O)oc2-c2cc(OC)c(OC)c(OC)c2)cc1O,23.5%
14,Nc1ncnc2c1ncn2C1OC(COP(=O)(O)O)C(O)C1O (stereo not given),102%
15,CC[C@H](CC[C@@H](C)[C@H]1CC[C@H]2[C@@H]3CC=C4C[C@@H](OCCc5nn[nH]n5)CC[C@]4(C)[C@H]3CC[C@]12C)C(C)C,103%
16,C=C1C(=O)C2CCC1C2 (stereo not given),95.9%
17,c1ccc(-c2cc3cc4ccccc4cn3c2)cc1,94.6%
18,O=C1/C(=C/c2ccc(-c3ccccc3C(F)(F)F)o2)SC(=S)N1CCc1ccc(O)cc1,20.8%
19,O=C(CCSc1nnc2n(Cc3ccccc3)c(=O)c3c4c(sc3n12)CCCC4)N1CCN(c2ccccc2)CC1,106%
20,Cc1cc2c(C(C)C)c(O)c(O)c(C=NCc3ccoc3)c2c(O)c1-c1c(C)cc2c(C(C)C)c(O)c(O)c(C=NCc3ccco3)c2c1O,9.25% (active)
